Assay [1] in a line: NCI Yeast Anticancer Drug Screen. Data for the rad50 strain (AID 155).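 Also: 0% = growth of vehicle-only cultures of the same strain.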 As to conditions: S. cerevisiae rad50 strain growth inhibition, active compounds read high. The procedure, abridged:
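A DNA repair-deficient yeast mutant serves as the test organism; compound-induced growth inhibition is calculated against vehicle-treated cells.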

The nature of assay [2]: NCI Yeast Anticancer Drug Screen. Data for the mec2-1 strain (AID 157). The conditions noted are these: S. cerevisiae mec2-1 strain, active compounds read high. The procedure, abridged:
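Readout is yeast growth inhibition, normalised to vehicle-treated controls, in the mec2-1 strain exposed to compound.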

Assay [3] can be described thus: NCI Yeast Anticancer Drug Screen. Data for the sgs1 mgt1 strain (AID 161).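 Also: 0% = growth of cultures given vehicle only.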 As to conditions: S. cerevisiae sgs1 mgt1 strain, active compounds read high. The procedure, abridged:
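This yeast growth screen uses a strain with defined DNA-repair lesions; compound-treated growth is compared with vehicle-treated growth.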

Assay [4] can be described thus: NCI Yeast Anticancer Drug Screen. Data for the cln2 rad14 strain (AID 165).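 Also: 0% = growth equal to vehicle treated cultures.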 As to conditions: S. cerevisiae cln2 rad14 strain, active compounds read high. The procedure, abridged:
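Relative to vehicle controls, growth inhibition of compound-treated cln2 rad14 yeast was recorded.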

Assay [5] is described as follows: NCI Yeast Anticancer Drug Screen. Data for the bub3 strain (AID 167). As to conditions: S. cerevisiae bub3 mutant strain, active compounds read high. The procedure, abridged:
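Inhibition values come from growth of compound-treated mutant yeast normalised to vehicle-treated controls.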

The nature of assay [6]: NCI Yeast Anticancer Drug Screen. Data for the mlh1 rad18 strain (AID 175). As to conditions: S. cerevisiae mlh1 rad18 strain growth inhibition, active compounds read high. The procedure, abridged: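 Test agents were incubated with a yeast strain of defined genotype (DNA damage repair defect). Inhibition of growth was derived by comparison with vehicle-exposed cultures.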
Setting [7] is: at 5.0 µM (retest, dose inferred, filed as 0.5).
Where [8] appears, read: at 50.0 µM (retest, dose inferred, filed as 5.0).

The panel holds about 79,000 compounds, 15% with a hit somewhere; the sample as a whole holds those more often. Values without a mark were called inactive. Calls of active or inactive are those of the source. Rule as the data show it: active = growth inhibition above about 70%; inactive = the rest.

As for `O=C(Nc1cc(Cl)ccc1Cl)Nc1ccc(Cl)cc1C(=O)c1ccccc1`, the growth inhibition in assay [1] (setting [7]) is 98% (active); in assay [1] (setting [8]), 99% (active); in assay [1] (at 50.0 µM), 84.9% (active); in assay [2] (setting [7]), 97% (active); in assay [2] (setting [8]), 98% (active); in assay [2] (at 50.0 µM), 91.6% (active). Also, the growth inhibition in assay [3] (setting [7]) was 27%; in assay [3] (setting [8]) it was 95% (active); in assay [3] (at 50.0 µM) it was 88.9% (active); in assay [4] (setting [7]), 73% (active); in assay [4] (setting [8]), 92% (active); in assay [4] (at 50.0 µM), 88% (active). In addition, the growth inhibition is 71% (active) in assay [5] (setting [7]); 87% (active) in assay [5] (setting [8]); 79.3% (active) in assay [5] (at 50.0 µM); 100% (active) in assay [6] (setting [7]); 99% (active) in assay [6] (setting [8]); 88.2% (active) in assay [6] (at 50.0 µM).
Turning to `CCCCCCc1ccc(O)cc1O`, the growth inhibition in assay [1] (setting [7]) is 5%; in assay [1] (setting [8]), 98% (active); in assay [1] (at 50.0 µM), 99.5% (active); in assay [2] (setting [7]), -3%; in assay [2] (setting [8]), 100% (active); in assay [2] (at 50.0 µM), 99.8% (active). For the same molecule, the growth inhibition in assay [3] (setting [7]) was -1%; in assay [3] (setting [8]) it was 100% (active); in assay [3] (at 50.0 µM) it was 99.5% (active); in assay [4] (setting [7]), -4%; in assay [4] (setting [8]), 99% (active); in assay [4] (at 50.0 µM), 99.5% (active). The growth inhibition in assay [5] (setting [7]) is -1%; in assay [5] (setting [8]) it was 99% (active); in assay [5] (at 50.0 µM) it was 99.5% (active); in assay [6] (setting [7]), -1%; in assay [6] (setting [8]), 99% (active); in assay [6] (at 50.0 µM) it was 36%.
`COc1cc(CC(=O)O)c(Cc2ccc3c(c2)Cc2ccccc2-3)cc1OC`: the growth inhibition was -7% in assay [1] (setting [7]); 94% (active) in assay [1] (setting [8]); 49% in assay [1] (at 50.0 µM); 4% in assay [2] (setting [7]); 77% (active) in assay [2] (setting [8]); 53.5% in assay [2] (at 50.0 µM). Also, the growth inhibition in assay [3] (setting [7]) was -1%; in assay [3] (setting [8]), 92% (active); in assay [3] (at 50.0 µM), 52.1%; in assay [4] (setting [7]), 6%; in assay [4] (setting [8]) it was 91% (active); in assay [4] (at 50.0 µM), 88.7% (active). The growth inhibition in assay [5] (setting [7]) was -7%; in assay [5] (setting [8]), 95% (active); in assay [5] (at 50.0 µM), 94.5% (active); in assay [6] (setting [7]) it was 2%; in assay [6] (setting [8]), 88% (active); in assay [6] (at 50.0 µM) it was 47.6%.
Regarding `N=c1n(CC(=O)NC23CC4CC(CC(C4)C2)C3)c2ccccc2n1CC(=O)NC12CC3CC(CC(C3)C1)C2`, the growth inhibition in assay [1] (setting [7]) was -4%; in assay [1] (setting [8]), 34%; in assay [1] (at 50.0 µM), 59.1%; in assay [2] (setting [7]), -15%; in assay [2] (setting [8]) it was 8%; in assay [2] (at 50.0 µM), 34.2%. In addition, the growth inhibition in assay [3] (setting [7]) is -2%; in assay [3] (setting [8]), 42%; in assay [3] (at 50.0 µM), 44.5%; in assay [4] (setting [7]), -14%; in assay [4] (setting [8]), 25%; in assay [4] (at 50.0 µM), 44%. Besides, the growth inhibition in assay [5] (setting [7]) was -19%; in assay [5] (setting [8]), 12%; in assay [5] (at 50.0 µM), 59.5%; in assay [6] (setting [7]) it was -5%; in assay [6] (setting [8]) it was 27%; in assay [6] (at 50.0 µM) it was 79.1% (active).
Turning to `Cn1cc(CCC(=O)C2C=CC=CC2=NC(=O)CCCl)c2ccccc21` (stereo not given), the growth inhibition in assay [1] (setting [7]) was 11%; in assay [1] (setting [8]) it was 7%; in assay [1] (at 50.0 µM) it was -3.6%; in assay [2] (setting [7]), 7%; in assay [2] (setting [8]), -6%; in assay [2] (at 50.0 µM) it was 12.8%. The growth inhibition in assay [3] (setting [7]) is -1%; in assay [3] (setting [8]), -20%; in assay [3] (at 50.0 µM), -4%; in assay [4] (setting [7]), 14%; in assay [4] (setting [8]), 14%; in assay [4] (at 50.0 µM), 14.3%. The growth inhibition is 11% in assay [5] (setting [7]); 7% in assay [5] (setting [8]); 8.95% in assay [5] (at 50.0 µM); -2% in assay [6] (setting [7]); 1% in assay [6] (setting [8]); -17.1% in assay [6] (at 50.0 µM).
Turning to `O=c1c2ccccc2c2ccccc2c(=O)n1-c1cc2c3ccccc3ccc2c2ccccc12`, the growth inhibition in assay [1] (setting [7]) is 12%; in assay [1] (setting [8]) it was 16%; in assay [1] (at 50.0 µM), -16.2%; in assay [2] (setting [7]) it was -11%; in assay [2] (setting [8]), 9%; in assay [2] (at 50.0 µM) it was -12.8%. Also, the growth inhibition in assay [3] (setting [7]) is -4%; in assay [3] (setting [8]) it was 9%; in assay [3] (at 50.0 µM) it was -2.4%; in assay [4] (setting [7]), -11%; in assay [4] (setting [8]), -10%; in assay [4] (at 50.0 µM) it was 68.2%. Moreover, the growth inhibition in assay [5] (setting [7]) was -12%; in assay [5] (setting [8]), -5%; in assay [5] (at 50.0 µM), -66.5%; in assay [6] (setting [7]), 5%; in assay [6] (setting [8]), 9%; in assay [6] (at 50.0 µM) it was 37.8%.
As to `COC(=O)c1ccc([N+](=O)[O-])o1`, the growth inhibition in assay [1] (setting [7]) was 7%; in assay [1] (setting [8]), 42%; in assay [1] (at 50.0 µM) it was 70.7% (active); in assay [2] (setting [7]), 7%; in assay [2] (setting [8]), 38%; in assay [2] (at 50.0 µM), 46.4%. Also, the growth inhibition was 4% in assay [3] (setting [7]); 26% in assay [3] (setting [8]); 76.8% (active) in assay [3] (at 50.0 µM); -5% in assay [4] (setting [7]); 5% in assay [4] (setting [8]); 23.2% in assay [4] (at 50.0 µM). For the same molecule, the growth inhibition in assay [5] (setting [7]) is 0%; in assay [5] (setting [8]) it was 71% (active); in assay [5] (at 50.0 µM), 62.1%; in assay [6] (setting [7]), 13%; in assay [6] (setting [8]) it was 56%; in assay [6] (at 50.0 µM), 72.3% (active).
Consider `O=C1OC(c2ccccc2)N/C1=C\c1ccc2c(c1)OCO2` (stereo not given), for which the growth inhibition was 34% in assay [1] (setting [7]); 53% in assay [1] (setting [8]); -45.7% in assay [1] (at 50.0 µM); 17% in assay [2] (setting [7]); 20% in assay [2] (setting [8]); -53.1% in assay [2] (at 50.0 µM). Moreover, the growth inhibition in assay [3] (setting [7]) was 22%; in assay [3] (setting [8]), 24%; in assay [3] (at 50.0 µM), -8.55%; in assay [4] (setting [7]) it was 11%; in assay [4] (setting [8]), 21%; in assay [4] (at 50.0 µM), 3.55%. In addition, the growth inhibition in assay [5] (setting [7]) is 22%; in assay [5] (setting [8]), 19%; in assay [5] (at 50.0 µM) it was -14.7%; in assay [6] (setting [7]), 18%; in assay [6] (setting [8]) it was 26%; in assay [6] (at 50.0 µM) it was -6.95%.
Take `Nc1ccc2c(S(=O)(=O)O)cc(S(=O)(=O)O)cc2c1`: the growth inhibition in assay [1] (setting [7]) was 3%; in assay [1] (setting [8]), 0%; in assay [1] (at 50.0 µM), -21.6%; in assay [2] (setting [7]), 2%; in assay [2] (setting [8]) it was -1%; in assay [2] (at 50.0 µM), -6.25%. The growth inhibition in assay [3] (setting [7]) is 0%; in assay [3] (setting [8]) it was -2%; in assay [3] (at 50.0 µM) it was -10.4%; in assay [4] (setting [7]) it was 3%; in assay [4] (setting [8]) it was 2%; in assay [4] (at 50.0 µM), 61.4%. Besides, the growth inhibition is 2% in assay [5] (setting [7]); -2% in assay [5] (setting [8]); 6.3% in assay [5] (at 50.0 µM); 1% in assay [6] (setting [7]); -1% in assay [6] (setting [8]); -31.4% in assay [6] (at 50.0 µM).
On to `O=C(CNCc1ccccc1)c1ccc(Cl)cc1`, for which the growth inhibition is -3% in assay [1] (setting [7]); -6% in assay [1] (setting [8]); 11.6% in assay [1] (at 50.0 µM); -2% in assay [2] (setting [7]); 6% in assay [2] (setting [8]); 1.45% in assay [2] (at 50.0 µM). Also, the growth inhibition was -3% in assay [3] (setting [7]); 17% in assay [3] (setting [8]); 8.4% in assay [3] (at 50.0 µM); -1% in assay [4] (setting [7]); -22% in assay [4] (setting [8]); 24.6% in assay [4] (at 50.0 µM). Moreover, the growth inhibition in assay [5] (setting [7]) is -2%; in assay [5] (setting [8]), 35%; in assay [5] (at 50.0 µM), -7.85%; in assay [6] (setting [7]) it was -4%; in assay [6] (setting [8]) it was 14%; in assay [6] (at 50.0 µM) it was 14.5%.

Source of the values: PubChem BioAssay (NCI).
